Screening results from PubChem BioAssay.
Only some compounds are listed: those with a hit (about 19% of all), similar ones and a draw of the others.
CHX counter = counter-screen for Shiga toxin inhibitors: cycloheximide protein synthesis inhibition | cell reporter, cycloheximide protein synthesis inhibition counterscreen | max response, % | 12% of 300,000 active | AID 2314; in the data active means max response mostly above about 13%, no sharp cut-off; inactive means mostly below about 14%; further: read at 38.3 µM for the half of the compounds with a filed dose; 0% is about no effect
AMA1-RON2 inh = inhibitors of Plasmodium falciparum AMA1-RON2 interaction | 0.2% of 360,000 active | Potency, µM (series often up to 58.2 µM), inactives show at the top dose activity change, negative = inhibition, hits mostly inhibitors | AID 720542 | AlphaScreen AMA1-biotinylated RON2 peptide binding;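 further: potency means the concentration at half of the fitted maximal effect; 0% = vehicle wells and -100% = peptide control; nearly all actives have a fitted effect of over 45% in size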
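AMA1 (3D7) with his tag at 25 nM final met compounds first, then biotinylated RON2 peptide at 25 nM; detection used donor plus acceptor beads, 10 µg/mL apiece, read by AlphaScreen after 30 min at room temperature.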
Pf growth 96h = P. falciparum growth inhibition at 96 hour, primary screen for plastid delayed-death inhibitors; P. falciparum luciferase reporter growth, 96 h; Potency, µM (titrated, usually from 28.7 µM), inactives show at the highest dose activity change, negative = inhibition, most hits filed as inhibitors; 6.9% of 320,000 active; further: potency means the concentration at half of the fitted maximal effect; on the % scale 0 is the no-effect control and ±100 the full control effect
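Delayed-death screen, second-generation endpoint: infected erythrocytes, 2% hematocrit, 0.05% parasitemia final; 96 hours at 37 C, 5% CO2; luciferase detection reagent; luminescence decrease equals reduced growth.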
Shiga inhibitor = Shiga toxin inhibition. Vero cells, Shiga toxin protein synthesis inhibition reporter. inhibition, % at 38.7 µM. 9.2% of 290,000 active; in the data active means inhibition mostly above about 28%, no sharp cut-off; inactive means mostly below about 43%; further: 0% is about no effect
SARS PLP yeast = SARS-CoV PLP inhibition in yeast; AID 485353; 0.19% of 330,000 active; Potency, µM (series often up to 32.9 µM), without a hit: at the highest dose activity, positive = growth rescue, most hits filed as activators; S. cerevisiae expressing SARS-CoV PLpro, growth rescue; calls by dose curve; further: potency means the concentration at half of the fitted maximal effect; 0% is about no effect; nearly all actives have a fitted effect of over 55% in size
Pf growth 48h = P. falciparum growth inhibition at 48 hours (one generation). P. falciparum luciferase growth in erythrocytes, 48 h. Potency, µM (highest dose often 28.7 µM), inactives show at the top dose activity change, negative = inhibition, usual class: inhibitors. 5.9% of 310,000 active; further: potency means the concentration at half of the fitted maximal effect; on the % scale 0 is the no-effect control and ±100 the full control effect
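Luciferase-expressing parasites in RBCs, 2% Hct / 0.1% parasitemia final; RPMI 1640 + 0.5% Albumax; 37 C, 5% CO2, one generation; luminescence read-out, lower signal = inhibition.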
Starred values were filed as active, the others as inactive; i = inactive; ? = inconclusive; / = no result given; + = active, no number; [ ] = remark or other dose. Unless noted, the call rests on the fitted dose curve; in most records, active means well fitted curve in the direction sought with a large enough effect; inconclusive means small, poorly fitted or top-dose-only effect, or another doubt; inactive means no such curve, though single readings can be large; an effect the other way counts as inactive or inconclusive.

SMILES	CHX counter	AMA1-RON2 inh	Pf growth 96h	Shiga inhibitor	SARS PLP yeast	Pf growth 48h
Cc1cc2nc(-c3ccc(SCC(=O)NC(C)C)nc3)[nH]c2cc1C	45*	/	-26%	+	0%	?
CC(=C/c1ccc(C(C)C)cc1)/C=N/NC(=O)CSc1ccccn1	71*	2%	-15%	157*	-39%	?
CC(=O)Oc1c(C)c2c3c(c1OC(C)=O)[C@@H](C)CC[C@@H]3[C@@H](C)C[C@H]2C=C(C)C	/	-7%	?	/	0%	12µM*
CCOC(=O)C1CCN(C(=O)Cc2ccc(-c3ccccc3)cc2)CC1	2	2%	0%	3	-6%	?
COc1ccc(CCCNC(=O)C2CCC(=O)N(Cc3ccccc3F)C2)cc1 (stereo not drawn)	31*	-7%	-22%	27	3%	-20%
C[C@H](NC(=O)c1ccccc1)C(=O)Nc1nc(-c2ccccn2)cs1	6	66%	-10%	19	-1%	?
O=C(Nc1cccc(NC(=O)c2cccc([N+](=O)[O-])c2)n1)c1cccc([N+](=O)[O-])c1	13	2%	?	/	2%	31%
COc1ccc(CCNC(=O)CSc2cn(Cc3cccc(C)c3)c3ccccc23)cc1OC	-4	-3%	9.3µM*	-5	-8%	?
COc1cccc(NS(=O)(=O)c2ccc(C)c(C(=O)N3CCCCC3)c2)c1	0	6%	-26%	-4	-3%	1%
O=C(NCc1ccccc1F)Nc1ccc([N+](=O)[O-])cc1	18	10%	13µM*	35*	1%	-5%
O=C(Nc1ccc(F)c(Cl)c1)c1cc(C2CCCCN2C(=O)c2cccs2)on1 (stereo not drawn)	/	10%	/	/	/	/
Cc1ccc(C(=O)C(C)OC(=O)c2ccccc2[N+](=O)[O-])cc1 (stereo not drawn)	50*	?	0%	71*	-5%	272%
Cc1ccccc1-c1cc(C(=O)NCc2ccco2)n(CC2CC(c3cccnc3)=NO2)n1 (stereo not drawn)	/	5%	?	/	-5%	?
CCOC(=O)c1cnc(SCC(=O)OC)nc1N	34*	2%	?	72	-1%	0%
CCOC(=O)c1ccc(-c2cc(C)no2)[nH]1	10	11%	63%	42*	-7%	65%
CCOC(=O)c1cnn(-c2ccc(F)cc2)c1N	5	-3%	36%	-3	-1%	29%
O=C(/C=C/c1ccccc1)Nc1ccc(Cl)cn1	33*	5%	-20%	112*	1%	104%
Cc1ccc(N(C(=O)c2cnccn2)C(C(=O)NC2CCCCC2)c2ccc(O)cc2)cc1 (stereo not drawn)	-3	-6%	-24%	-29	0%	?
CCOC(=O)C1=C(N)Oc2ccc3ccccc3c2C1c1cccnc1 (stereo not drawn)	-4	29%	9.3µM*	10	-24%	?
CCOC(=O)c1c(C)[nH]c(C)c1S(=O)(=O)N1CCOCC1	-2	0%	6.6µM*	-7	-2%	28%
Cc1ccc(C(=O)Nc2sc3c(c2C(=O)O)CCCCC3)o1	37*	0%	?	54*	-16%	-12%
CC(=O)Cn1nnc2sc3c(c2c1=O)CCC(C(C)(C)C)C3 (stereo not drawn)	66*	1%	-12%	88*	-2%	240%
CN1OC[C@@H]2CN(S(=O)(=O)c3cc(Cl)cc(Cl)c3)[C@H](c3ccc(-c4ccc(C#N)cc4)cc3)C[C@@H]21	/	0%	/	/	/	/
CC1(C(=O)NS(=O)(=O)c2ccccc2C(F)(F)F)CCN1C(=O)c1cccc(F)c1 (stereo not drawn)	/	-7%	/	/	/	/
O=C1CCCC1C(=O)Nc1ccc2ccccc2c1 (stereo not drawn)	17*	3%	34%	45*	-6%	24%
SMILES	CHX counter	AMA1-RON2 inh	Pf growth 96h	Shiga inhibitor	SARS PLP yeast	Pf growth 48h
COc1ccc2[nH]c(C)c(C(=O)CN3CCN(C/C=C/c4ccccc4)CC3)c2c1	2	-11%	8.3µM*	11	-1%	?
CCCN1CCN(C(=O)c2cc3c(s2)-c2ccccc2S(=O)(=O)C3)CC1	13	/	34%	55	-6%	/
O=C(NCc1ccco1)c1ccc(C(=O)NCc2ccco2)cc1	/	-3%	/	/	/	/
COCCn1c(=NC(=O)c2cccs2)sc2cc(NC(C)=O)ccc21	-4	0%	55%	-6	-10%	4%
O=C(c1cccc(Cl)c1)N1CCC(N2CCC(C(=O)N3CCCC3)CC2)CC1	21*	1%	15µM*	-1	24%	?
Cc1ccc(C2=NN(CCC(=O)NCc3ccc4c(c3)OCO4)C(=O)CC2)cc1	20*	9%	?	-4	2%	6%
CCC(O)c1cc2c(cc1NC(=O)c1ccc(C)cc1)OCCO2 (stereo not drawn)	17	6%	23%	34	-8%	-28%
Cc1cccc(OCc2nc(-c3ccc(Br)o3)no2)c1	13	12%	-9%	92*	1%	24%
CC(C)Cn1c(SCC(=O)N2CCN(S(=O)(=O)c3ccccc3)CC2)nc2ccccc21	-6	1%	/	-9	2%	3.3µM*
COc1cc(C(=O)Oc2cccc(C(=S)N3CCOCC3)c2)cc(OC)c1OC	2	-21%	-4%	-7	-4%	10%
CC(O)CNc1ccc(-c2n[nH]c(=O)c3ccccc23)cc1[N+](=O)[O-] (stereo not drawn)	22*	6%	52%	-17	0%	0%
CCN(CC(=O)Nc1ccc2c(c1)OCCO2)C(=O)/C=C/c1ccccc1	36*	-2%	28%	47	-4%	75%
COc1ccc(-c2[nH]nc3oc(=O)cc(C)c23)cc1	10	-13%	8.3µM*	-1	/	-15%
CCCCNc1c([N+](=O)[O-])cc(C)cc1[N+](=O)[O-]	-3	19µM*	?	-7	1%	-14%
O=C(Nc1ccc(Cl)cc1)NC1CCCCC1Cc1ccco1 (stereo not drawn)	3	12%	?	-7	-28%	?
CC1(C(=O)NS(=O)(=O)c2cccc(Cl)c2)CCN1C(=O)C1CCCCC1 (stereo not drawn)	/	-8%	/	/	/	/
O=C(Oc1ccccc1C(=O)Nc1ccccc1)c1ccccc1Br	32*	-7%[11.6 µM]	-51%	33*	-34%	4%
COc1ccc(/C=C2/C(=N)N3N=C(CC(=O)N4CCCC4)SC3=NC2=O)cc1OC	-4	26%	22%	-6	-16%	16%
O=C(N/N=C/c1cccc2ccccc12)c1cc2ccccc2o1	12	12%	26%	6	-2%	58%
Cn1c(SCC(=O)NC(c2ccccc2)c2ccccc2)nnc1-c1cccs1	-3	-17%	/	-22	-5%	?
COc1cccc(/C=N/NC(=O)Cn2cnc3c2c(=O)n(C)c(=O)n3C)c1	1	-7%	41%	-6	0%	19%
